Several values for one entry are separate records, joined by “and”; a condition that tells them apart may be missing. Equal values may be shown once. Activity calls are given as the source filed them. The calls were made as follows: active = hit-call score of the fitted dose curve at least 0.9, where 1 is the maximum; inactive = score below 0.9.

As usually defined, the AC50 is the midpoint of the concentration-response curve, whichever way the signal moves.

The nature of the test: CCTE_Shafer_MEA_dev_network_spike_peak: CCTE's Neural Network Formation Assay for Mean Number of Electrodes in Network Spike, Shafer Lab (AID 2284049).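 As to AC50: fitted for loss of signal meaning fewer electrodes in network spikes than DMSO.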 In a few lines: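 Network-spike peak electrode count from recordings on days 5, 7, 9 and 12 was combined as trapezoidal area under the curve. Rat cortical cultures were treated continuously from plating, with compound renewed at each feed (DIV 5, 9); fits versus DMSO.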
On to `Brc1cc(Br)c(Oc2cc(Br)c(Br)cc2Br)cc1Br`, for which the outcome was inactive.

With `CC(C)O`, the AC50 is 8.39 µM (active). `F`: the compound was classed as inactive. With `CC(=O)N[C@@H](CC(=O)O)C(=O)O`, the call was inactive. With `CCCCCC=C(C)C(CC)CCO` (stereo not given), the call was inactive.

On to `BrC1CC(Br)CC(Br)CC(Br)CC(Br)CC(Br)C1` (stereo not given), for which the AC50 was 7.04 µM (active). As for `C[C@@H]1CC[C@@H](C(C)(C)O)[C@H](O)C1`, the result was inactive. Regarding `CC(C)c1nn(C(=O)NC(C)(C)C)c(=O)n1N`, the outcome was inactive. Regarding `[O]=[V]([OH])([OH])[OH]`, the AC50 was 10.7 µM (active). With `CCc1ccccc1`, the compound was classed as inactive.

In the case of `CN(C)CCCn1cc(C2=C(c3c[nH]c4ccccc34)C(=O)NC2=O)c2ccccc21`, the AC50 is 3.8 µM (active) and 3.08 µM (active) and 5 µM (active). As for `CCCCCC(C)(CC)C(=O)NC` (stereo not given), the compound was called inactive.

In the case of `Cc1[nH]n(C)c(=O)c1C(=O)c1ccc(C(F)(F)F)cc1S(C)(=O)=O`, the compound was classed as inactive. Turning to `CC(CNC(=S)[S-])NC(=S)[S-].[Zn+2]` (stereo not given), the AC50 was 20.9 µM (active). Consider `C[C@@H]1CCO[C@H]2Cn3cc(C(=O)NCc4ccc(F)cc4F)c(=O)c(O)c3C(=O)N12`, for which the AC50 was 1.11 µM (active).
